Laboratory results as given in PubChem BioAssay (NCI).
This is part of a sample that, as a whole, favours compounds with a hit. Of some 83,000 tested, about 20% had one in any assay.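 Cells were grown in 96-well plates and exposed to the test compound at a single concentration for 48 hours; results are reported as percent growth, with values below 10 considered active.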 Values without a mark were called inactive. Calls of active or inactive are those of the source.

Test system: M14 melanoma
Assay: NCI-60 one-dose screen, 48 h (100 = growth as untreated, 0 = no growth, -100 = all killed)
Details: 10 µM unless noted
Description: Growth inhibition of the M14 human tumor cell line is measured as a screen for anti-cancer activity. Cells are grown in 96 well plates and exposed to the test compound for 48 hours. Compounds are tested at a single concentration, which is 10^-5 M for most compounds. The reported endpoint is percent growth (GI% or GIPRCNT), where numbers from 0 - 100% represent growth inhibition, and numbers from -100% - 0 represent cell death. For example, a value of 40 represents 60% growth inhibition. A value of 0 means no net growth occurred over the course of the experiment. A value of -40 indicates 40% of cells at the beginning of the experiment died by the end of the experiment. A value of -100 means all cells are dead at the end of the experiment.
NCI-60 Human Tumor Cell Lines Screen was performed using the standard one-dose NCI protocol, which is described in more detail at https://dtp.cancer.gov/discovery_development/nci-60/default.htm.
Compounds with GIPRCNT values below 10 were considered active. Activity score was based on GIPRCNT using the following formula: […]
Score is 0 for GIPRCNT values of 100 or above, 50 for GIPRCNT values of 0, and 100 for GIPRCNT values of -100.

| Compound | growth |
| --- | --- |
| Nc1nc(N)nc(NCc2ccccc2)n1 | 107% |
| Cn1c2c(Cl)c(Cl)ccc2c2cc(N)[nH]c(=O)c21 | 97.8% |
| Cc1cc2cc3cc(C)c(N)cc3[n+](C)c2cc1N | 18.7% |
| CCOC(=O)N1CCc2c(sc3nc4nc[nH]n4c(=O)c23)C1 | 98.4% |
| CC(O)(CO)c1ccccc1 (stereo not given) | 94.6% |
| Cc1ccc2nc3c(cc2c1)CSc1nnc(-c2ccc[nH]c2=S)n1N3 | 93% |
| CCNC(=S)NNC(=O)c1cc2ccc1CCc1ccc(cc1)CC2 | 95% |
| Nc1c(C(=O)Nc2ccc(Cl)cc2)cc(-c2nc3ccccc3s2)c(=O)n1NS(=O)(=O)c1ccc(Cl)cc1 | 98.2% |
| Fc1cc(C2=NNC(c3ccc[nH]3)C2)ccc1-n1ccc(C(F)(F)F)n1 (stereo not given) | 96.4% |
| COc1cc(C(=O)c2cnc(-c3ccc4cc[nH]c4c3)[nH]2)cc(OC)c1OC | 4.97% (active) |
| COc1ccc(-n2cc(-c3cc(OC)c(OC)c(OC)c3)n(C(C)=O)c2=O)cc1 | 111% |
| O=C(Nc1sc2c(c1C(=O)O)CCCC2)c1cccc(C(F)(F)F)c1 | 98.8% |
| CN1CCN(c2cnc(C(=O)Nc3cc(F)cc4cccnc34)cn2)CC1 | 51.4% |
| C#Cc1cccc(NC(=O)Nc2ccc(NC(=O)CCl)cc2)c1 | 4.51% [8.25 µM] (active) |
| C=CCn1c(SCC(=O)Nc2ccc(C(=O)/C=C/c3cc(OC)c(OC)c(OC)c3)cc2)nnc1-c1cc(-c2ccc(S(C)(=O)=O)cc2)nc2ccccc12 | 88.8% |
| c1ccc(-c2nnc(Nc3ccc4c(c3)OCCO4)o2)c(NCc2ccncc2)c1 | -17.8% (active) |
| CSc1nnc2c(=O)n(C)c(=O)n(C)c2n1 | 102% |
| Cc1c2c(cc[n+]1Cc1ccc(F)cc1)c1ccc(OCc3cccc(F)c3)cc1n2Cc1cccc(F)c1 | -82.1% (active) |
| O=C(Nc1nc(-c2ccccc2Cl)cs1)c1cc(-c2ccccc2)nc2ccc(Cl)cc12 | 4.1% (active) |
| C#Cc1cccc(NC(=O)Nc2cccc(N=C=S)c2)c1 | 98.5% [8.25 µM] |

| Compound | growth |
| --- | --- |
| Clc1ccc(N2N=C(c3cccc(Nc4ccncc4)c3)CC2c2ccc3c(c2)OCO3)cc1 (stereo not given) | -52.4% (active) |
| O=C(Nc1ccc2cc3ccc(NC(=O)N4CCCCCC4)cc3nc2c1)N1CCCCCC1 | -66.2% (active) |
| CC1=NNC(=O)C1CCC(=O)N/N=C(\C)c1ccc2ccccc2c1 (stereo not given) | 113% |
| COc1ccccc1-c1c(-c2ccc(Cl)cc2)c2cc3c(cc2[nH]c1=O)OCCO3 | 72.5% |
| O=S(=O)(NCCNc1nccc(-c2c(-c3ccc(F)c(O)c3)nc3occn23)n1)c1ccccc1 | 18.8% |
| O=C1NC(=O)C(=Cc2cn(Cc3ccccn3)c3ccccc23)C(=O)N1 | 99.7% |
| COc1ccccc1/C=C1\Oc2cc(OCCCN3CCCC3)ccc2C1=O | 100% |
| COc1cc2c(cc1[N+](=O)[O-])-c1ccc([N+](=O)[O-])cc1/C2=N/NC(N)=S | 82.8% |
| CN1CCN(Cc2ccc(NC(=O)c3cncc(C#Cc4cnccc4C(F)(F)F)c3)cc2C(F)(F)F)CC1 | 35.2% |
| COc1ccc2c(c1)c(CC(=O)NCCOCCOCC(=O)Nc1ccc(OC)c(C(N)=O)c1O)c(C)n2C(=O)c1ccc(Cl)cc1 | 98.3% |
| C=C1C(=O)O[C@H]2[C@H]1CC/C(COC(=O)/C=C/c1c[nH]c3ccccc13)=C\CC[C@@]1(C)O[C@@H]21 | -76.9% (active) |
| NC(=O)c1cccc(-n2ccc3cc(NC(=O)Nc4cc(C(F)(F)F)cc(C(F)(F)F)c4)ccc32)n1 | 51% |
| Cc1ccc(C2CC(c3cccc(Nc4ccncc4)c3)=NN2c2ccc(Cl)cc2)cc1 (stereo not given) | -57.3% (active) |
| CCC(=O)c1ccc(O)c(OC)c1 | 101% |
| O=S(=O)(c1ccc(N/N=C\c2ccccc2)cc1)c1ccc(N/N=C/c2ccccc2)cc1 | 76.7% |
| O=S(=O)(NCCNc1nccc(-c2c(-c3ccc(F)c(O)c3)nc3sccn23)n1)c1ccccc1 | 14.5% |
| COc1cc(C2CC(c3cccc(Nc4ccncc4)c3)=NN2C(C)=O)cc(OC)c1OC (stereo not given) | 100% |
| Cn1ncc2c(Nc3ccccc3Cl)nc(Cl)nc21 | 124% |
| COc1ccc(C(=O)c2cc3c(N)c(C(=O)Nc4cccc5ccccc45)sc3nc2C)cc1 | 11.6% |
| COc1cc(COC(=O)CCCCC[P+](c2ccccc2)(c2ccccc2)c2ccccc2)c(OC)c2c1OCO2 | 43.3% |
